The nature of assay [1]: Quantitative High-Throughput drug screen in 47 multiple myeloma cell lines against the NCATS MIPE library collection: JIM3_ECACC cell viability assay (AID 1918963; note: nearly all actives have a fitted effect of over 35% in size). An outline of the steps: (§1)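 qHTS of the MIPE 4.0 collection: 500 myeloma cells/well, 48 h drug exposure at 37C in 5% CO2, then CellTiter-Glo for 5 min at room temperature before luminescence reading.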
Assay [2] can be described thus: Quantitative High-Throughput drug screen in 47 multiple myeloma cell lines against the NCATS MIPE library collection: JIM1_ECACC cell viability assay (AID 1918964). In short, it runs like this: (§2)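 Primary qHTS used for cherry-picking: cells at 500/well, library compounds for 48 h (37C, 5% CO2), luminescent ATP assay.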
A short description of assay [3]: Quantitative High-Throughput drug screen in 47 multiple myeloma cell lines against the NCATS MIPE library collection: INA6_PLB cell viability assay (AID 1918965; note: nearly all actives have a fitted effect of over 55% in size). In short, it runs like this:
(§3)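 Luminescent ATP measurement with CellTiter-Glo gives viability, scaled between DMSO-only wells (100%) and media-only wells (0%). Cells, 500 per well, faced library compounds for 48 hours at 37C.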

The nature of assay [4]: Quantitative High-Throughput drug screen in 47 multiple myeloma cell lines against the NCATS MIPE library collection: JJN3_DSMZ cell viability assay (AID 1918966; note: nearly all actives have a fitted effect of over 50% in size). An outline of the steps:
as §2

Assay [5] in a line: Quantitative High-Throughput drug screen in 47 multiple myeloma cell lines against the NCATS MIPE library collection: Karpas25_ECACC cell viability assay (AID 1918968; note: nearly all actives have a fitted effect of over 35% in size). An outline of the steps: as §2
Assay [6] can be described thus: Quantitative High-Throughput drug screen in 47 multiple myeloma cell lines against the NCATS MIPE library collection: KMS27_JCRB cell viability assay (AID 1918970). Note: nearly all actives have a fitted effect of over 30% in size. An outline of the steps: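 Myeloma cells (500 per well) were exposed to MIPE 4.0 compounds for 48 h at 37 °C, 5% CO2; viability was read as ATP luminescence with CellTiter-Glo, normalized to DMSO-only (100%) and media-only (0%) wells.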

Assay [7] can be described thus: Quantitative High-Throughput drug screen in 47 multiple myeloma cell lines against the NCATS MIPE library collection: KMS12BM_JCRB cell viability assay (AID 1918971). Note: nearly all actives have a fitted effect of over 35% in size. In short, it runs like this: as §1
Assay [8] in a line: Quantitative High-Throughput drug screen in 47 multiple myeloma cell lines against the NCATS MIPE library collection: KMS12PE_JCRB cell viability assay (AID 1918972). For viability: series mostly up to about 46 µM. Note: nearly all actives have a fitted effect of over 30% in size. In short, it runs like this: as §3
Assay [9] in a line: Quantitative High-Throughput drug screen in 47 multiple myeloma cell lines against the NCATS MIPE library collection: H1112_PLB cell viability assay (AID 1918967; note: nearly all actives have a fitted effect of over 30% in size). An outline of the steps:
as §2

The nature of assay [10]: Quantitative High-Throughput drug screen in 47 multiple myeloma cell lines against the NCATS MIPE library collection: KMS20_JCRB cell viability assay (AID 1918973). Note: nearly all actives have a fitted effect of over 45% in size. An outline of the steps: as §2

Structures are written as SMILES. Results filed as inconclusive are left out. Active and inactive are the calls of the source. Calls come from the whole dose curve; as a rule, active = well fitted curve in the direction sought with a large enough effect; inconclusive = small, poorly fitted or top-dose-only effect, or another doubt; inactive = no such curve, though single readings can be large; an effect the other way counts as inactive or inconclusive.
Potency is the fitted concentration of half-maximal effect.

As to `Cn1cnc2c1c(=O)[nH]c(=O)n2C`, the Potency in assay [1] was 16.6 µM (active); in assay [2], 4.69 µM (active); in assay [3], 7.43 µM (active); in [4], 16.6 µM (active); in [5], 9.35 µM (active); in assay [6] it was 9.35 µM (active). Further, the Potency was 18.7 µM (active) in assay [7] and 5.9 µM (active) in [8].

Take `CS(=O)(=O)CCNCc1ccc(-c2ccc3ncnc(Nc4ccc(OCc5cccc(F)c5)c(Cl)c4)c3c2)o1`: the Potency in [1] was 1.18 µM (active); in assay [2], 6.62 µM (active); in assay [3], 3.32 µM (active); in [9], 0.0743 µM (active); in [5] it was 0.372 µM (active); in assay [6], 10.5 µM (active). For the same molecule, the values for the Potency in assay [7], in [8] and in assay [10] were 20.9 µM (active), 4.69 µM (active) and 1.48 µM (active), respectively.

In the case of `CC[C@@]1(O)C(=O)OCc2c1cc1n(c2=O)Cc2cc3c(CN(C)C)c(O)ccc3nc2-1`, the Potency was 5.26 µM (active) in [1]; 0.743 µM (active) in [2]; 0.0296 µM (active) in [3]; 5.9 µM (active) in assay [4]; 0.662 µM (active) in [5]; 0.0833 µM (active) in [6]. For the same molecule, in assay [7], the Potency was 1.87 µM (active).

For the molecule `Clc1ccc2nsnc2c1NC1=NCCN1`, the Potency result in assay [1], in assay [3], in [9], in [5] and in [6] was “inactive” in each case.

Take `COc1ccc(C2CNC(=O)C2)cc1OC1CCCC1` (centres undefined): the Potency entry in assay [1], in assay [2], in assay [9], in assay [6] and in assay [7] was “inactive” in each case.

`COc1ccccc1OCC(O)CN1CCN(CC(=O)Nc2c(C)cccc2C)CC1` (centres undefined): the Potency entry in assay [1], in assay [2], in assay [3], in [6] and in [7] was “inactive” each time.

For the molecule `O=C1c2c(O)ccc(O)c2C(=O)c2c(NCCNCCO)ccc(NCCNCCO)c21`, the Potency was 1.87 µM (active) in assay [1]; 1.66 µM (active) in assay [2]; 0.0526 µM (active) in assay [3]; 4.18 µM (active) in assay [4]; 0.296 µM (active) in [5]; 0.59 µM (active) in assay [6]. The Potency in assay [7] was 1.05 µM (active); in assay [8], 2.96 µM (active).

For `CC(C)NCC(O)COc1ccc(CCOCC2CC2)cc1` (centres undefined), the Potency entry in assay [1], in assay [2], in [3], in assay [9], in [5] and in assay [6] was “inactive” throughout. Also, in assay [8], the Potency result is “inactive”.

In the case of `COc1ccc2[nH]cc(CCNC(C)=O)c2c1`, the Potency in [2] was 0.0074 µM (active). Moreover, the Potency result in [9], in assay [5], in assay [6] and in assay [7] was “inactive” in each case.

Take `NCCc1cnc[nH]1`: the Potency result in [3], in [4], in assay [5], in assay [6] and in assay [7] was “inactive” in each case.

For `CCOC(=O)C(C)(C)Oc1ccc(Cl)cc1`, the Potency result in assay [3], in assay [4] and in assay [6] was “inactive” each time. In assay [5], the Potency is 0.662 µM (active).

On to `CC(C)C(=O)Nc1ccc([N+](=O)[O-])c(C(F)(F)F)c1`, for which the Potency was 13.2 µM (active) in assay [2]; 6.62 µM (active) in assay [3]; 3.32 µM (active) in assay [9]; 3.32 µM (active) in assay [5]; 0.935 µM (active) in assay [6]; 13.2 µM (active) in [8]. In addition, the Potency in assay [10] is 7.43 µM (active). Also, the Potency entry in assay [7] was “inactive”.

Take `CS(=O)(=O)Nc1ccc([N+](=O)[O-])cc1Oc1ccccc1`: the Potency result in assay [1], in [6] and in [8] was “inactive” throughout. Also, in assay [7], the Potency is 20.9 µM (active).

In the case of `Cc1cnc(C(=O)NCCc2ccc(S(=O)(=O)NC(=O)NC3CCCCC3)cc2)cn1`, the results for the Potency in [1], in assay [7] and in [8] were 18.7 µM (active), 18.7 µM (active) and 14.8 µM (active), respectively. In assay [6], the Potency result is “inactive”.

With `COc1cc2c(c(OC)c1OC)-c1ccc(OC)c(=O)cc1[C@@H](NC(C)=O)CC2`, the Potency result in [2], in assay [3] and in assay [5] was “inactive” throughout.

As for `CC12CC3CC(C)(C1)CC(N)(C3)C2`, the Potency result in assay [2] and in [7] was “inactive” each time. Besides, the Potency in [3] and in assay [5] was 20.9 µM (active) in each case.

On to `CCCCc1oc2ccccc2c1C(=O)c1cc(I)c(OCCN(CC)CC)c(I)c1`, for which the Potency in assay [2] is 18.7 µM (active); in assay [3] it was 16.6 µM (active); in assay [4], 18.7 µM (active); in [5], 5.9 µM (active); in [6] it was 6.62 µM (active); in assay [7], 18.7 µM (active). For the same molecule, in assay [8], the Potency is 26.4 µM (active).

On to `COC(=O)Nc1nc2ccc(C(=O)c3cccs3)cc2[nH]1`, for which the results for the Potency in assay [2], in assay [3] and in [7] were 0.001 µM (active), 0.001 µM (active) and 0.0026 µM (active), respectively.

Regarding `O=C(c1ccc(OCCN2CCCCC2)cc1)c1c(-c2ccc(O)cc2)sc2cc(O)ccc12`, the Potency is 37.2 µM (active) in assay [2], 18.7 µM (active) in assay [3], 20.9 µM (active) in assay [4] and 20.9 µM (active) in [6].

As to `Nc1nc2c(ncn2COC(CO)CO)c(=O)[nH]1`, the Potency was 20.9 µM (active) in assay [2]; 1.32 µM (active) in [3]; 20.9 µM (active) in [4]; 2.64 µM (active) in assay [5]; 10.5 µM (active) in assay [6]; 18.7 µM (active) in assay [7]. Also, in assay [8], the Potency was 14.8 µM (active).

Consider `CC[N+](CC)(CC)CCOc1cccc(OCC[N+](CC)(CC)CC)c1OCC[N+](CC)(CC)CC`, for which the Potency entry in assay [2], in [4] and in assay [5] was “inactive” each time.

In the case of `Cc1cn([C@H]2C=C[C@@H](CO)O2)c(=O)[nH]c1=O`, the Potency result in assay [2], in assay [9] and in assay [6] was “inactive” each time. In assay [5], the Potency was 12.1 µM (active).

In the case of `NS(=O)(=O)c1cc2c(cc1Cl)NCNS2(=O)=O`, the Potency entry in [3] and in assay [6] was “inactive” throughout. The Potency in [4] is 7.43 µM (active).

For `OCCN(CCO)c1nc(N2CCCCC2)c2nc(N(CCO)CCO)nc(N3CCCCC3)c2n1`, the Potency in assay [2] is 23.5 µM (active); in [4], 23.5 µM (active); in assay [5] it was 26.4 µM (active); in assay [6], 20.9 µM (active); in assay [7] it was 26.4 µM (active); in assay [8] it was 23.5 µM (active).

In the case of `CN(Cc1cnc2nc(N)nc(N)c2n1)c1ccc(C(=O)N[C@@H](CCC(=O)O)C(=O)O)cc1`, the Potency in assay [2] is 0.0264 µM (active); in assay [3], 0.0372 µM (active); in assay [4], 0.0469 µM (active); in assay [5], 1.18 µM (active); in assay [6], 0.0296 µM (active); in [7] it was 6.62 µM (active).

For `CC(COc1ccccc1)N(CCCl)Cc1ccccc1` (centres undefined), the Potency entry in assay [3], in assay [4] and in [5] was “inactive” each time.

Regarding `Cc1ccc(C(=O)Nc2ccc(S(=O)(=O)O)c3cc(S(=O)(=O)O)cc(S(=O)(=O)O)c23)cc1NC(=O)c1cccc(NC(=O)Nc2cccc(C(=O)Nc3cc(C(=O)Nc4ccc(S(=O)(=O)O)c5cc(S(=O)(=O)O)cc(S(=O)(=O)O)c45)ccc3C)c2)c1`, the Potency entry in assay [2], in [4], in assay [5], in assay [6], in assay [7] and in assay [8] was “inactive” in each case. The Potency in assay [3] was 4.69 µM (active).

(Values after PubChem BioAssay (NCATS).)
